This note sets out measurements from the supplement of paper PMC9135407.

Several values for one entry are separate records, joined by “and”; a condition that tells them apart may be missing. Equal values may be shown once. Where a name gives a salt, the structure may show the parent alone. Hit rate of the full screen: of about 5,800 compounds, about 620 (11%) showed activity. What follows is part of a selection rich in actives, with near analogues and random picks from the rest. Unmarked numbers belong to inactive results.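 Rule for the calls: active = score above a cut-off or among the top three wells of a plate; in these data no inactive exceeds 0.85.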

This assay has as its system primary human hepatic stellate cells (donor 1). Put plainly: scaled lipid accumulation score (0 = DMSO-like, 1 = nortriptyline-like); higher = stronger HSC inactivation (lipid re-accumulation), active = hit call of the paper. The conditions noted are these: 48 h.
[1] abbreviates: library stock concentration: 10 mM.
Where [2] appears, read: library stock concentration: 3.33 mM.
[3] abbreviates: library stock concentration: 1 mM.
Setting [4] is: library stock concentration: 400 uM.
Setting [5] is: library stock concentration: 2 mM.
Where [6] appears, read: library stock concentration: 80 uM.

For `CC(=O)OCC(=O)NCCCOc1cccc(CN2CCCCC2)c1`, under setting [1], the “scaled lipid accumulation score” value is at most 0. For `O=C(O)/C=C\C(=O)O.O=C(O)/C=C\C(=O)O.c1cc(CN2CCCCC2)cc(OCCCNc2nc3ccccc3s2)c1`, the “scaled lipid accumulation score” value under setting [1] is 1.03 (active). Same read-out and setting: the same measure for `O=C(O)Cc1cccc(OCCCN(Cc2cccc(C(F)(F)F)c2Cl)CC(c2ccccc2)c2ccccc2)c1` [GW 3965 hydrochloride]: at most -0.001. Consider `CC(=O)OCC(=O)NCCCOc1cccc(CN2CCCCC2)c1` [Roxatidine acetate HCl], for which, under “library stock concentration: 5.7 mM”, the “scaled lipid accumulation score” value is at most 0. Take `c1ccc2sc(N3CCN(Cc4ccc5c(c4)OCO5)CC3)nc2c1` [2-[1-(4-Piperonyl)piperazinyl]benzothiazole]: the “scaled lipid accumulation score” value under setting [1] is at most 0. Still for that read-out and setting: under `O=C(O)/C=C\C(=O)O.O=C(O)/C=C\C(=O)O.c1cc(CN2CCCCC2)cc(OCCCNc2nc3ccccc3s2)c1` [Zolantidine dimaleate] stands 1.5 (active). Regarding `O=C(O)Cc1cccc(OCCCN(Cc2cccc(C(F)(F)F)c2Cl)CC(c2ccccc2)c2ccccc2)c1`, the “scaled lipid accumulation score” value reads like this: under setting [2], at most 0; under setting [1], 0.181. With `CC(=O)OCC(=O)NCCCOc1cccc(CN2CCCCC2)c1` [Roxatidine Acetate HCl], the “scaled lipid accumulation score” value is 0.032. Under setting [2], the “scaled lipid accumulation score” value is at most 0. In addition, the “scaled lipid accumulation score” value under setting [1] is at most 0.

With `CCCCCCCCCCCCCCCCCC(=O)N[C@H]1CCOC1=O` [N-octadecanoyl-L-Homoserine lactone], under setting [3], the “scaled lipid accumulation score” value is at most 0. For `CCCCN1C[C@H](O)[C@@H](O)[C@H](O)[C@H]1CO` [Miglustat], the “scaled lipid accumulation score” value (library stock concentration: 9.1 mM) is at most 0. As for `Nc1nc(Nc2ccccc2)nc2c1ncn2[C@@H]1O[C@H](CO)[C@@H](O)[C@H]1O`, the “scaled lipid accumulation score” value under setting [1] was at most 0. Same read-out and setting: under `CS(=O)(=O)O.Cc1ccc(NC(=O)c2ccc(CN3CCN(C)CC3)cc2)cc1Nc1nccc(-c2cccnc2)n1` [Imatinib] stands 0.969 (active).

Turning to `Cc1ccc(NC(=O)c2ccc(CN3CCN(C)CC3)cc2)cc1Nc1nccc(-c2cccnc2)n1`, the “scaled lipid accumulation score” value was 0.022 under setting [4], at most -0.005 under setting [5] and 0.628 under setting [1]. Take `CS(=O)(=O)O.Cc1ccc(NC(=O)c2ccc(CN3CCN(C)CC3)cc2)cc1Nc1nccc(-c2cccnc2)n1`: the “scaled lipid accumulation score” value under setting [1] is 1.08 (active). Take `Cc1ccc(NC(=O)c2ccc(CN3CCN(C)CC3)cc2)cc1Nc1nccc(-c2cccnc2)n1` [Imatinib]: the “scaled lipid accumulation score” value under setting [6] is at most 0, the “scaled lipid accumulation score” value under setting [4] was at most 0 and the “scaled lipid accumulation score” value under setting [5] is 0.049. Regarding `CS(=O)(=O)O.Cc1ccc(NC(=O)c2ccc(CN3CCN(C)CC3)cc2)cc1Nc1nccc(-c2cccnc2)n1` [Imatinib Mesylate (STI571)], under setting [1], the “scaled lipid accumulation score” value was 1.1 (active). On the same count and under the same terms, the same measure for `Cc1ccc(NC(=O)c2ccc(CN3CCN(C)CC3)cc2)cc1Nc1nccc(-c2cccnc2)n1` [Imatinib (STI571)] [listing 1 of 2 here]: 0.92 (active).

For `Cc1ccc(NC(=O)c2ccc(CN3CCN(C)CC3)cc2)cc1Nc1nccc(-c2cccnc2)n1` [Imatinib Mesylate (STI571)], the “scaled lipid accumulation score” value under setting [2] was 0.259. Turning to `Cc1ccc(NC(=O)c2ccc(CN3CCN(C)CC3)cc2)cc1Nc1nccc(-c2cccnc2)n1` [Imatinib (STI571)] [listing 2 of 2 here], the “scaled lipid accumulation score” value under setting [2] is 0.133. Regarding `Cc1cc(-c2ccc(CC(=O)Nc3ccc(-c4cccnc4)cc3)cc2)ccn1`, the “scaled lipid accumulation score” value was 0.089 under setting [2] and 0.262 under setting [1]. On to `CCCCC/C=C\C/C=C\C/C=C\CCCCCCC(=O)O` [Dihomo-gamma-linolenic acid], for which the “scaled lipid accumulation score” value under setting [3] was at most -0.021. Still for that read-out and setting: the same measure for `CCCCC/C=C\C/C=C\C/C=C\CCCCCCC(=O)O` [Dihomo-.gamma.-Linolenic Acid]: 0.003. Consider `CCCCC(CC)COC(=O)CC(C(=O)OCC(CC)CCCC)S(=O)(=O)O` (stereo not given), for which, under setting [1], the “scaled lipid accumulation score” value is at most 0. `CCCCC[C@H](O)/C=C/[C@H]1[C@H](O)CC(=O)[C@H]1C/C=C\CCCC(=O)OC(C)C` [8-iso Prostaglandin E2 isopropyl ester]: the “scaled lipid accumulation score” value under setting [3] is at most 0. Still for that read-out and setting: under `CC/C=C\C/C=C\C/C=C\C/C=C\C/C=C\C/C=C\CCC(=O)O[C@H](COCCCCCCCCCCCCCCCC)COP(=O)([O-])OCC[N+](C)(C)C` [Docosahexaenoyl PAF C-16] stands at most 0; under `CC/C=C\C/C=C\C/C=C\C/C=C\C/C=C\CCCC(=O)O[C@H](COCCCCCCCCCCCCCCCC)COP(=O)([O-])OCC[N+](C)(C)C` [Eicosapentaenoyl PAF C-16], at most 0. Take `COc1ccc(CCN(C)CCCC(C#N)(c2cc(OC)c(OC)c(OC)c2)C(C)C)cc1OC` (stereo not given): the “scaled lipid accumulation score” value under setting [1] is 0.616. As to `CCCCC[C@H](O)/C=C/[C@@H]1[C@H]2C[C@@H](CCCCC(=O)O)O[C@H]2C[C@H]1O` [6.alpha.-Prostaglandin I1], the “scaled lipid accumulation score” value under setting [3] is 0.002. In the case of `C=CCc1ccc(O)c(-c2ccc(O)c(CC=C)c2)c1` [Honokiol], the “scaled lipid accumulation score” value is, setting by setting: under setting [2], at most 0; under setting [1], 0.295. Turning to `CCCCC[C@@H](O)/C=C/[C@H]1C(=O)C[C@H](O)[C@@H]1CCCCCCCO` [Prostaglandin D1 Alcohol], under setting [3], the “scaled lipid accumulation score” value is at most 0.

As for `CC(=O)CCCCn1cnc2c1c(=O)n(C)c(=O)n2C`, the “scaled lipid accumulation score” value under setting [1] is at most 0. For `Nc1ncnc2c1C(=O)N(c1ccc([C@H]3CC[C@H](CC(=O)O)CC3)cc1)CCO2`, the “scaled lipid accumulation score” value is, setting by setting: under setting [2], at most -0.009; under setting [1], at most 0. For `COc1ccc(CNCc2cccc3ccccc23)cc1`, in that order: 0.023 and 0.491. Regarding `COc1ccc(CCC(C)NC2CC(C)(C)NC(C)(C)C2)cc1` (stereo not given), under setting [1], the “scaled lipid accumulation score” value was 0.998 (active). The same measure, in the same setting: under `CC(/C=C/c1cccc(Oc2ccc(F)cc2)c1)N(O)C(N)=O` (stereo not given) stands 0.544 and 0.071. Same read-out and setting: under `C[C@@H]1C[C@H]2[C@@H]3CCC4=CC(=O)C=C[C@]4(C)[C@@]3(F)[C@@H](O)C[C@]2(C)[C@H]1C(=O)CO` stands at most 0. On to `Cc1cc(C)cc(OCC2CNC(=O)O2)c1` (stereo not given) [Metaxalone], for which the “scaled lipid accumulation score” value runs as follows: (library stock concentration: 9 mM) at most 0; under setting [1], at most -0.023. `COc1ccc2nc3cc(Cl)ccc3c(Nc3cc(CN4CCCC4)c(O)c(CN4CCCC4)c3)c2n1`: the “scaled lipid accumulation score” value under setting [1] was 0.065. Turning to `N=C(N)NC(=N)N1CCOCC1` [Moroxydine HCl], the “scaled lipid accumulation score” value is, setting by setting: under setting [2], 0.051; (library stock concentration: 9.6 mM) at most -0.006; under setting [1], at most 0.

For `N=C(N)NC(=N)N1CCOCC1`, under setting [1], the “scaled lipid accumulation score” value is at most 0. As to `CCN(CC)CCOc1ccc(Nc2ncc3cc(-c4c(Cl)cccc4Cl)c(=O)n(C)c3n2)cc1`, the “scaled lipid accumulation score” value under setting [1] is 0.416. `CSc1cccc(Nc2ncc3cc(-c4c(Cl)cccc4Cl)c(=O)n(C)c3n2)c1`: the “scaled lipid accumulation score” value by setting is: under setting [2], 0.68; under setting [1], 0.591. With `CCN(CC)CCCCNc1ncc2cc(-c3c(Cl)cccc3Cl)c(NC(=O)NC(C)(C)C)nc2n1` [listing 1 of 2 here], under setting [1], the “scaled lipid accumulation score” value is 1.41 (active). Still for that read-out and setting: the same measure for `CCN(CC)CCCCNc1ncc2cc(-c3c(Cl)cccc3Cl)c(NC(=O)NC(C)(C)C)nc2n1` [listing 2 of 2 here]: 0.999 (active).

`COc1c(C=O)c(O)cc2c1C(=O)c1ccccc1C2=O` [Damnacanthal]: for the setting “library stock concentration: 17.7 mM”, the “scaled lipid accumulation score” value is at most -0.011. In the case of `Nc1nc(=O)c2c([nH]1)NC[C@@H](CNc1ccc(C(=O)N[C@@H](CCC(=O)O)C(=O)O)cc1)N2C=O` [Folinic acid calcium salt], the “scaled lipid accumulation score” value is at most 0.

For `O=C(c1ccc(C=Cc2n[nH]c3ccccc23)cc1)N1CCNCC1`, the “scaled lipid accumulation score” value under setting [1] is 1.27 (active). For the compound `O=C(c1ccc(/C=C/c2n[nH]c3ccccc23)cc1)N1CCNCC1`, the “scaled lipid accumulation score” value reads like this: under setting [6], at most -0.016; under setting [4], at most -0.016; under setting [5], at most -0.016; under setting [2], 0.101; under setting [1], 0.67. Take `CCC(=O)N1CCN(C(=O)c2ccccc2)CC1`: the “scaled lipid accumulation score” value under setting [1] was 0.027. Turning to `CCCCC(CC)CNC(=N)NC(=N)NCCCCCCNC(=N)NC(=N)NCC(CC)CCCC` (stereo not given) [Alexidine dihydrochloride], the “scaled lipid accumulation score” value is 0.586. In the case of `CCCCC(C)(C)[C@H](O)/C=C/[C@@H]1[C@@H](C/C=C\CCCC(=O)O)[C@@H](O)C[C@H]1O` [16,16-dimethyl Prostaglandin F2.alpha.], the “scaled lipid accumulation score” value under setting [3] is at most 0. For `O=[N+]([O-])c1cn2c(n1)OC[C@@H](OCc1ccc(OC(F)(F)F)cc1)C2`, the “scaled lipid accumulation score” value reads like this: under setting [2], at most 0; under setting [1], at most 0. For the compound `O=[N+]([O-])c1ccc2c(c1)S(=O)(=O)C=C2` [Stattic] [listing 1 of 2 here], the “scaled lipid accumulation score” value under setting [1] was 0.347.

For the compound `NC(=O)c1ccc([N+](=O)[O-])cc1Cl` [Aklomide], the “scaled lipid accumulation score” value under setting [1] is 0.07. For `O=[N+]([O-])c1ccc2c(c1)S(=O)(=O)C=C2` [Stattic] [listing 2 of 2 here], under setting [2], the “scaled lipid accumulation score” value was 1.25 (active). Consider `CCCCCCCC/C=C\CCCCCCCC(=O)NCC` [Oleoyl Ethyl Amide], for which, under setting [3], the “scaled lipid accumulation score” value is at most 0. For `O=c1[nH]cnc2[nH]ncc12` [Allopurinol Sodium], the “scaled lipid accumulation score” value reads like this: under setting [2], at most 0; under setting [1], at most 0. As to `CC(C)C(=O)Oc1ccc(CO)cc1[C@H](CCN(C(C)C)C(C)C)c1ccccc1.O=C(O)C=CC(=O)O` [Fesoterodine Fumarate], the “scaled lipid accumulation score” value under setting [1] is 1.13 (active). Turning to `CC(C)N(CC[C@H](c1ccccc1)c1cc(CO)ccc1O)C(C)C`, the “scaled lipid accumulation score” value by setting is: under setting [2], 0.012; under setting [1], at most 0. `CC(C)C(=O)Oc1ccc(CO)cc1[C@H](CCN(C(C)C)C(C)C)c1ccccc1` [Fesoterodine Fumarate]: under setting [2], the “scaled lipid accumulation score” value was 0.256. For the compound `O=C(Cc1ccccc1Nc1c(Cl)cccc1Cl)Oc1ccc(-c2cc(=S)ss2)cc1`, the “scaled lipid accumulation score” value under setting [3] was at most 0. Regarding `O=C(Nc1nc2ccccc2n1CCN1CCOCC1)c1cccc([N+](=O)[O-])c1` [IRAK-1/4 Inhibitor I], the “scaled lipid accumulation score” value under setting [1] was 0.485. Take `C[C@H]1[C@H]2CC[C@H]3[C@@H]4CC=C5C[C@@H](N(C)C)CC[C@]5(C)[C@H]4CC[C@]23CN1C` [Conessine]: the “scaled lipid accumulation score” value was 0.137. As to `Cc1cc(C(C)Nc2ccccc2)c2nc(N3CCOCC3)cc(=O)n2c1` (stereo not given), the “scaled lipid accumulation score” value under setting [6] is at most -0.009; the “scaled lipid accumulation score” value under setting [4] is ≤ -0.009 and ≤ -0.005; the “scaled lipid accumulation score” value under setting [5] is ≤ -0.009 and ≤ -0.005; the “scaled lipid accumulation score” value under setting [2] was at most 0; the “scaled lipid accumulation score” value under setting [1] was ≤ 0 and ≤ -0.009 and ≤ -0.005.
